Hits are enriched below; roughly 7.4% of the tested compounds scored in any of these assays.
NPC1 promoter act – qHTS Assay for NPC1 Promoter Activators; Huh7 NPC1 promoter luciferase reporter, 24 h; Potency, µM (titrated, usually from 9.22 µM), hits mostly activators; 320,000 compounds, 2.4% hits; AID 485313, 2010; further: nearly all actives have a fitted effect of over 60% in size
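Luminescence from an NPC1 promoter-driven luciferase reporter in stably transfected Huh7 cells was measured after 24 h compound treatment at 37 °C, followed by 10 min ambient incubation with luciferase detection reagent.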
SMN2 splice up – qHTS Assay for Enhancers of SMN2 Splice Variant Expression; 210,000 compounds, 2.8% hits; HEK293 SMN2-luciferase splicing reporter, luminescence, 30-36 h; Potency, µM (doses to about 46.1 µM), hits mostly activators; further: nearly all actives have a fitted effect of over 55% in size
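HEK293 cells carry an SMN2 minigene-luciferase reporter in which exon 7 inclusion puts luciferase in frame. Cells were seeded at 2000 cells/well, attached for 10-12 hours, then exposed to compounds for 30-36 hours at 37C before ONE-Glo luminescence.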
FLuc modulator – qHTS profiling assay for firefly luciferase inhibitor/activator using purifed enzyme and Km concentrations of substrates (counterscreen for miR-21 project). Luciferin 4-monooxygenase (Photinus pyralis), P08659. purified FLuc, Km substrates, luminescence inhibition. Potency, µM (highest dose often 57.5 µM), usual class: inhibitors. 360,000 compounds, 6.9% hits; further: nearly all actives have a fitted effect of over 55% in size
Target sequence (P08659 whole entry, looked up): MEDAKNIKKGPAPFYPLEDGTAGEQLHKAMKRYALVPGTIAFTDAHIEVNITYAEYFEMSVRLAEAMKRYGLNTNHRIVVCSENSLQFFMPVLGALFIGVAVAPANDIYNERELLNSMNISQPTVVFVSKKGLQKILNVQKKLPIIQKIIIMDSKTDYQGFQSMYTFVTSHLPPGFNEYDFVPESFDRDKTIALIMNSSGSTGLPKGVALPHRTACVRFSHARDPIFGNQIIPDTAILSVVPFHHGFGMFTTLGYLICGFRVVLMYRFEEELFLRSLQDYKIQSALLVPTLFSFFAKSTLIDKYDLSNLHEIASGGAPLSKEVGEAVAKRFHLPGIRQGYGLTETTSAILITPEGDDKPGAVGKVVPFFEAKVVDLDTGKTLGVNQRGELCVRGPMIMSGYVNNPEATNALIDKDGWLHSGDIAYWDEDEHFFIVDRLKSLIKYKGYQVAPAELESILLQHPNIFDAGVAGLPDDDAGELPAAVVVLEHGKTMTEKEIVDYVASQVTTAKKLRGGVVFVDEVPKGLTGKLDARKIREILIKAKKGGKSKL
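Purified P. pyralis luciferase, 10 nM final, with Km-level 10 uM D-luciferin and 10 uM ATP in 50 mM Tris acetate pH 7.5, 10 mM Mg acetate, 0.01% Tween-20, 0.05% BSA; 6-point qHTS titration about 60 µM downward; luminescence read.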
KinaseGlo FLuc – Counterscreen for Luciferase (Kinase-Glo TM) Inhibition. Luciferin 4-monooxygenase (Photuris pensylvanica), Q27757. Kinase-Glo luciferase, ATP luminescence, 8 min. Potency, µM (titrated, usually from 38.3 µM), hits mostly inhibitors. 200,000 compounds, 0.28% hits; further: nearly all actives have a fitted effect of over 60% in size
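Inhibition of Kinase-Glo luciferase light generation was assessed at 10 uM ATP in pH 7.2 imidazole buffer, with luminescence measured after eight minutes at ambient temperature.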
ELG1 genotox – qHTS screen for small molecules that induce genotoxicity in human embryonic kidney (HEK293T) cells expressing luciferase-tagged ELG1; HEK293T ELG1-luciferase reporter, luminescence, 16 h; Potency, µM (titrated, usually from 46 µM), most hits filed as activators; 330,000 compounds, 1.3% hits; AID 504466, 2011; further: nearly all actives have a fitted effect of over 60% in size
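Cells (2,000/well) expressing the ELG1-luciferase fusion are dosed by pin tool and kept 16 hr at 37 °C, 5% CO2. Signal comes from ONE-Glo luciferase reagent after 30 min at room temperature.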
Rab9 prom act – qHTS Assay for Rab9 Promoter Activators | Huh7 Rab9 promoter-luciferase reporter, luminescence, 24 h | Potency, µM (series often up to 9.22 µM), most hits filed as activators | 320,000 compounds, 2.8% hits | AID 485297, 2010; further: nearly all actives have a fitted effect of over 60% in size
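Measured in stably transfected Huh7 cells bearing a Rab9 promoter–luciferase construct: 24 h compound treatment at 37 °C, followed by luminescence detection.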
Each line names hits and unclear results; the compound was inactive in the other large screens. The call rests on the fitted dose curve; in most records, active means well fitted curve in the direction sought with a large enough effect; inconclusive means small, poorly fitted or top-dose-only effect, or another doubt; inactive means no such curve, though single readings can be large; an effect the other way counts as inactive or inconclusive.

Cc1ccc(Cl)cc1N1CCN(C(=O)c2ccc(NC(=O)c3nsc4ccccc34)cc2)CC1	FLuc modulator 6.01µM (no result: NPC1 promoter act, SMN2 splice up, KinaseGlo FLuc, ELG1 genotox, Rab9 prom act)
COc1ccc(-c2noc(-c3ccoc3C)n2)cc1	NPC1 promoter act 2.8µM, FLuc modulator 2.4µM, ELG1 genotox inconclusive, Rab9 prom act 1.6µM (no result: SMN2 splice up)
O=C(Oc1ccc(Cl)cc1)c1ccc2nccnc2c1	FLuc modulator 3.8µM
Cc1cccc(NC(=S)N2CCC(NC(=O)c3cccc(F)c3)CC2)c1	none (no result: SMN2 splice up, KinaseGlo FLuc)
COCCn1c(C)cc(C(=O)COC(=O)c2n[nH]c3ccccc23)c1C	NPC1 promoter act 0.4µM, FLuc modulator 0.43µM, KinaseGlo FLuc inconclusive, ELG1 genotox 0.23µM, Rab9 prom act 0.22µM
Cc1ccc(-c2cc(C(=O)N3CCOCC3)no2)cc1	NPC1 promoter act 0.316µM, FLuc modulator 0.536µM, ELG1 genotox inconclusive, Rab9 prom act 0.316µM (no result: SMN2 splice up, KinaseGlo FLuc)
O=C(O)c1cccc(-c2ccc3c(c2)OCO3)c1	FLuc modulator inconclusive (no result: SMN2 splice up, KinaseGlo FLuc)
COC(CNC(=O)c1coc2nc3ccccc3nc12)OC	FLuc modulator 11µM (no result: SMN2 splice up, KinaseGlo FLuc)
CC(=O)c1c(CC(=O)O)[nH]n(-c2nc3ccccc3s2)c1=O	FLuc modulator 12µM, KinaseGlo FLuc 6.3µM, Rab9 prom act inconclusive
CC(C)(C)NC(=O)N1CCN(c2nc(-c3ccccc3)ns2)CC1	NPC1 promoter act inconclusive, Rab9 prom act 3.55µM (no result: SMN2 splice up, KinaseGlo FLuc)
Cc1c(CN2CCC(CO)(CCOc3ccccc3)CC2)c(=O)n(-c2ccccc2)n1C	none (no result: SMN2 splice up)
Cc1nc([N+](=O)[O-])cn1Cc1cccc([N+](=O)[O-])c1	none (no result: SMN2 splice up)
O=C(c1cc(-c2ccc(O)cc2)on1)N1CCCCCC1	NPC1 promoter act 1.26µM, FLuc modulator 13.5µM, ELG1 genotox inconclusive, Rab9 prom act 2.51µM (no result: SMN2 splice up, KinaseGlo FLuc)
CCCCC(=O)N/N=C/c1sccc1C	none
COc1cc2nc(Nc3cccc(F)c3)nc(N)c2cc1OC	FLuc modulator inconclusive (no result: KinaseGlo FLuc)
COc1ccc(S(=O)(=O)Nc2ccc(-c3ccc(N4CCCC4)nn3)cc2)cc1C	none (no result: SMN2 splice up, KinaseGlo FLuc)
COCCN(CCOC)c1nc(C)nc2c1nc(-c1ccccc1)n2CCCN(C)C	none (no result: NPC1 promoter act, FLuc modulator, ELG1 genotox, Rab9 prom act)
COc1ccc(CCNc2oc(-c3ccc(C)cc3)nc2C#N)cc1OC	none
COC(OC)c1ccnc(-c2ccc(OC(=O)c3ccc(F)cc3)cc2)n1	FLuc modulator inconclusive
CNC(=O)c1c(Br)cnn1-c1ccc(C)cc1	NPC1 promoter act 2.8µM, FLuc modulator 7.6µM, ELG1 genotox inconclusive, Rab9 prom act 3.2µM (no result: SMN2 splice up)
CNc1nc(-c2ccccc2)[n+](-c2ccc(C)cc2)s1	FLuc modulator 6.7µM (no result: SMN2 splice up, KinaseGlo FLuc)
COc1ccc(CNC(=S)NC2CCCCC2)cc1	none (no result: SMN2 splice up, KinaseGlo FLuc)
COc1ccc(NC(=O)C2CC(=O)N(c3ccccc3Cl)C2)c(OC)c1 (stereo not drawn)	none (no result: SMN2 splice up, KinaseGlo FLuc)
CCc1cccc(NC(=O)CN2Cc3ccccc3C2=O)c1	none (no result: NPC1 promoter act, SMN2 splice up, KinaseGlo FLuc, ELG1 genotox, Rab9 prom act)
c1cnc2nc(CSc3ncn[nH]3)cn2c1	none
Fc1cccc(C2CCCCN2Cc2nc(C3CC3)no2)c1 (stereo not drawn)	none (no result: SMN2 splice up)
CCOc1ncccc1C(=O)OCC(=O)c1cccs1	FLuc modulator inconclusive
Cc1ccc(-c2cc(C(=O)N3CCN(c4ccccc4O)CC3)c3ccccc3n2)o1	NPC1 promoter act inconclusive, FLuc modulator 0.76µM, Rab9 prom act 2.2µM (no result: SMN2 splice up, KinaseGlo FLuc)
O=C(Nc1nc(-c2ccccc2)cs1)c1ccc(N2CCOCC2)c([N+](=O)[O-])c1	FLuc modulator inconclusive
CC(C)COc1ccccc1C1CC(=O)Nc2cc3c(cc21)OCO3 (stereo not drawn)	none (no result: NPC1 promoter act, KinaseGlo FLuc, ELG1 genotox, Rab9 prom act)
O=C(O)CC(c1cccc2ccccc12)N1Cc2ccccc2C1=O (stereo not drawn)	none
O=C1c2ccc(Cl)cc2S(=O)(=O)c2cccc(C(=O)N3CCN(c4ccc(Cl)cn4)CC3)c21	none (no result: SMN2 splice up, KinaseGlo FLuc)
CNC(=O)/C(=C\c1cccc(Oc2ccccc2)c1)NC(=O)c1ccccc1	none
COc1cccc(CNC(=O)C2CCC(CNS(=O)(=O)c3ccc(Br)s3)CC2)c1 (stereo not drawn)	none (no result: NPC1 promoter act, KinaseGlo FLuc, ELG1 genotox, Rab9 prom act)
CCOc1ccccc1OCCCOc1ccc([N+](=O)[O-])cc1Cl	FLuc modulator 9.5µM
CCc1cccc(C)c1NC(=O)CC1Oc2ccc(C)cc2NC1=O (stereo not drawn)	none (no result: KinaseGlo FLuc)
Cc1cc(Cl)ccc1OCc1nc(-c2ccc(O)cc2)n[nH]1	FLuc modulator 11µM
CN(C)C(CNC(=O)c1cccc(C(F)(F)F)c1)c1ccco1 (stereo not drawn)	none (no result: SMN2 splice up, KinaseGlo FLuc)
Cc1cc(C)c(S(=O)(=O)N2CCCCC2)c(C)c1N(C)S(=O)(=O)c1ccc(Cl)cc1	none
CCc1ccc(Nc2nnc(SCC(=O)Nc3sccc3C(N)=O)s2)cc1	SMN2 splice up inconclusive, FLuc modulator 2.1µM
Nc1nc(COc2ccc3ccccc3c2)cs1	FLuc modulator 12µM (no result: NPC1 promoter act, ELG1 genotox, Rab9 prom act)
O=C(NCCOc1ccccc1)O[C@@H]1C(=O)c2cc(Br)ccc2O[C@H]1c1ccc2c(c1)OCO2	none (no result: NPC1 promoter act, FLuc modulator, ELG1 genotox, Rab9 prom act)
CCOC(=O)C(C(=O)OCC)N(C#N)c1nc(OC)nc(N(C)C)n1	SMN2 splice up 3.2µM
CN1C(=O)/C(=C/C=C2\SCCN2C)N(C)C1=S	NPC1 promoter act 3.16µM, SMN2 splice up inconclusive, FLuc modulator 16.9µM, KinaseGlo FLuc inconclusive, ELG1 genotox 14.6µM, Rab9 prom act 2.51µM
COc1cccc(OC)c1C(=O)NC(=S)Nc1ccc2c(c1)OCCO2	FLuc modulator 21.3µM, ELG1 genotox inconclusive
Cc1cc(N/N=C/c2ccccc2)nc(NCc2ccccc2)n1	FLuc modulator 6µM

Screening data: PubChem BioAssay, National Center for Advancing Translational Sciences (NCATS)
